# Results taken from PubChem BioAssay (EPA / NIEHS).
# Records with an inconclusive call do not appear. Calls of active or inactive are those of the source. Rule for the calls, unless noted: active = hit-call score of the fitted dose curve at least 0.9, where 1 is the maximum; inconclusive = response in the unintended direction; inactive = score below 0.9.
# Columns and labels:
# [1] = ATG_TCF_b_cat_CIS: Attagene CIS-FACTORIAL HepG2 Assay for human T-Cell-Factor with beta-catenin (TCF/b-cat) (AID 2282965; active = hit-call score of the fitted dose curve at least 0.9, where 1 is the maximum; inactive = score below 0.9); conditions: HepG2 TCF/beta-catenin cis-reporter transcription, actives raise or lower the signal
# Method in brief: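 Endogenous transcription factor activity is captured through cis-promoter reporter constructs transiently introduced into human HepG2 liver cells. Induced reporter mRNA is measured after 24 h and fitted bidirectionally relative to DMSO.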
# [2] = ATG_TAL_CIS: Attagene CIS-FACTORIAL HepG2 Assay for human TAL Basal Promoter (AID 2282966; active = hit-call score of the fitted dose curve at least 0.9, where 1 is the maximum; inactive = score below 0.9;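 note: background control endpoint measuring basal TAL promoter reporter mRNA not a specific factor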); conditions: HepG2 Attagene cis-factorial TAL promoter reporter; actives raise or lower the signal
# Method in brief: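 Human hepatoma HepG2 cells, transfected with promoter-regulated reporter units, were treated 24 h. Reporter transcript levels, measured through RT-PCR and capillary electrophoresis, were fitted for gain or loss relative to DMSO.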
# [3] = ATG_TGFb_CIS: Attagene CIS-FACTORIAL HepG2 Assay for human Transforming Growth Factor (TGF) (AID 2282967; active = hit-call score of the fitted dose curve at least 0.9, where 1 is the maximum; inactive = score below 0.9); conditions: HepG2 Attagene CIS TGFb reporter, mRNA transcription; actives raise or lower the signal
# Method in brief: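 Readout: fluorescently labeled reporter cDNA fragments resolved by capillary electrophoresis after RT-PCR. Transfected HepG2 cells dosed for 24 h; endogenous TF activity at TGFB1-linked cis element; gain or loss fitted relative to DMSO.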
# [4] = ATG_VDRE_CIS: Attagene CIS-FACTORIAL HepG2 Assay for human Vitamin D Receptor Element (VDRE) (AID 2282968; active = hit-call score of the fitted dose curve at least 0.9, where 1 is the maximum; inactive = score below 0.9); conditions: HepG2 VDRE cis-reporter transcription, actives raise or lower the signal
# Method in brief: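 Readout is VDRE-driven reporter mRNA reflecting endogenous factor activity in human HepG2 cells, sampled 24 h post-dose. Quantification used labelled RT-PCR products separated by capillary electrophoresis; bidirectional analysis relative to DMSO.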
# [5] = biological target: Estrogen receptor (Homo sapiens) (UniProt P03372); experiment: ATG_ERa_TRANS: Attagene TRANS-FACTORIAL HepG2 Assay for human Estrogen Receptor alpha (ERa) (AID 2282970); conditions: HepG2 Attagene TRANS ERa GAL4 reporter, mRNA
# Method in brief: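 Signal derives from fluorescence of labelled reporter PCR fragments separated by capillary electrophoresis. HepG2 cells transiently carrying multiple GAL4-UAS reporter units were treated 24 hours, and induction above DMSO baseline was fitted as activity.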
# [6] = biological target: X-box-binding protein 1 (Homo sapiens) (UniProt P17861); experiment: ATG_Xbp1_CIS: Attagene CIS-FACTORIAL HepG2 Assay for human X-box Binding Protein 1 (XBP1) (AID 2282972; active = hit-call score of the fitted dose curve at least 0.9, where 1 is the maximum; inactive = score below 0.9); conditions: HepG2 XBP1 cis-element reporter, Attagene multiplex; actives raise or lower the signal
# Method in brief: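 Changes in reporter transcript abundance, read by RT-PCR and capillary electrophoresis, reflect endogenous transcription factor activity. Transfected HepG2 cells received compound for 24 hours; DMSO defined baseline for bidirectional analysis.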
# [7] = ATG_GAL4_TRANS: Attagene TRANS-FACTORIAL HepG2 Assay for GAL4 (Internal Marker) (AID 2282976); conditions: HepG2 Attagene TRANS GAL4 internal marker reporter
# Method in brief: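 Liver HepG2 line bearing multiplexed GAL4-UAS reporter constructs; 24 h chemical treatment. Transcripts were quantified as fluorescent fragments on capillary electrophoresis after RT-PCR and HpaI cut, with activity fitted upward from DMSO.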
# [8] = biological target: Estrogen-related receptor gamma (Homo sapiens) (UniProt P62508); experiment: ATG_ERRg_TRANS: Attagene TRANS-FACTORIAL HepG2 Assay for human Estrogen-Related Receptor gamma (ERRg) (AID 2282977); conditions: HepG2 Attagene TRANS reporter, ERRg transactivation;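 note: hits increase reporter signal over DMSO so potencies reflect activators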
# Method in brief: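 Exogenous NR-Gal4 chimera activity measured as reporter transcript induction after 24 h in transiently transfected HepG2 cells. RNA reverse-transcribed, PCR-amplified, 6-FAM-labelled and resolved by capillary electrophoresis; increase over DMSO baseline.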
# [9] = biological target: Glucocorticoid receptor (Homo sapiens) (UniProt P04150); experiment: ATG_GR_TRANS: Attagene TRANS-FACTORIAL HepG2 Assay for human Glucocorticoid Receptor (GR) (AID 2282978); conditions: HepG2 Attagene TRANS GR reporter, mRNA transcription;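 note: activators score as hits since higher reporter transcript over DMSO is fitted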
# Method in brief: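 Readout is reporter transcript from a chimeric GR-Gal4 acting on GAL4-UAS in transfected human HepG2 liver cells after 24 h exposure, quantified by RT-PCR and capillary electrophoresis. Activation fitted upward against DMSO.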
# [10] = biological target: Transcriptional activator Myb (Homo sapiens) (UniProt P10242); experiment: ATG_Myb_CIS: Attagene CIS-FACTORIAL HepG2 Assay for human Myeloblastosis (Myb) Proto-Oncogene Transcription Factor (AID 2282986; active = hit-call score of the fitted dose curve at least 0.9, where 1 is the maximum; inactive = score below 0.9); conditions: HepG2 Attagene CIS-FACTORIAL Myb reporter transcription; actives raise or lower the signal
# Method in brief: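 Reporter mRNA is quantified by RT-PCR and capillary electrophoresis 24 h after dosing HepG2 cells transfected with cis-regulated reporter units, which track endogenous transcription factor activity. Gain and loss of signal are fitted versus DMSO baseline.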
# [11] = biological target: Oxysterols receptor LXR-beta (Homo sapiens) (UniProt P55055); experiment: ATG_LXRb_TRANS: Attagene TRANS-FACTORIAL HepG2 Assay for human Liver X Receptor beta (LXRb) (AID 2282981); conditions: HepG2 Attagene TRANS GAL4-LXRb reporter, mRNA
# Method in brief: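 After 24 h chemical treatment of transfected HepG2 cells carrying exogenous NR-Gal4 chimeras, reporter mRNA was quantified by fluorescent RT-PCR and capillary electrophoresis; activity taken as increase over DMSO controls.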
# [12] = biological target: Hepatocyte nuclear factor 4-alpha (Homo sapiens) (UniProt P41235); experiment: ATG_HNF4a_TRANS: Attagene TRANS-FACTORIAL HepG2 Assay for human Hepatocyte Nuclear Factor 4 alpha (HNF4a) (AID 2282982); conditions: HepG2 HNF4a transactivation reporter, mRNA readout
# Method in brief: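 Activity of an exogenous HNF4a–Gal4 fusion scored as induced GAL4-UAS reporter transcripts after 24 h chemical exposure of transfected human HepG2 cells. Read-out via RT-PCR with 6-FAM labelling and capillary electrophoresis; rise over DMSO baseline.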
# [13] = ATG_M_06_TRANS: Attagene TRANS-FACTORIAL HepG2 Assay for M06 Transcription Factor (Internal Marker) (AID 2282983); conditions: HepG2 Attagene TRANS M06 internal marker reporter
# Method in brief: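 Multi-reporter-transfected HepG2, 24 h treatment; reporter transcripts quantified via RT-PCR, primer-extension labelling and CE. DMSO-normalized gain-of-signal fit.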
# [14] = ATG_M_32_TRANS: Attagene TRANS-FACTORIAL HepG2 Assay for M32 Transcription Factor (Internal Marker) (AID 2282984); conditions: HepG2 Attagene TRANS M32 internal marker reporter
# Method in brief: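 Internal background reporter in transfected HepG2: after 24 h chemical exposure, RNA reverse-transcribed, reporter cDNA amplified, fluorescently labelled and HpaI-cut, then sized by capillary electrophoresis. Gain of signal fitted against DMSO control.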
# [15] = biological target: Nuclear receptor subfamily 4 group A member 2 (Homo sapiens) (UniProt P43354); experiment: ATG_NURR1_TRANS: Attagene TRANS-FACTORIAL HepG2 Assay for human Nuclear Receptor Related Protein 1 (NURR1) (AID 2282985); conditions: HepG2 Attagene TRANS reporter, mRNA readout
# Method in brief: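 Reporter transcript induction, measured by RT-PCR with fluorescent labelling, HpaI digestion and capillary electrophoresis, after 24 hr dosing of human HepG2 cells transiently expressing an exogenous NR-Gal4 fusion with GAL4-UAS-driven reporters; DMSO as baseline.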
# [16] = biological target: Bile acid receptor (Homo sapiens) (UniProt Q96RI1); experiment: ATG_FXR_TRANS: Attagene TRANS-FACTORIAL HepG2 Assay for Farnesoid X Receptor (FXR) (AID 2282979); conditions: HepG2 Attagene TRANS FXR-GAL4 reporter transcription;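 note: hits raise reporter mRNA above DMSO so AC50 marks FXR activation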
# Method in brief: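 After 24 h chemical treatment of transfected HepG2 cells, GAL4-UAS reporter transcripts driven by an exogenous FXR-GAL4 fusion were measured by RT-PCR and capillary electrophoresis. Increases over DMSO were fitted.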
# [17] = ATG_M_19_TRANS: Attagene TRANS-FACTORIAL HepG2 Assay for M19 Transcription Factor (Internal Marker) (AID 2282974); conditions: HepG2 Attagene TRANS-FACTORIAL M19 internal marker reporter
# Method in brief: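 Background-control readout: after 24 h chemical exposure of transfected HepG2 carrying GAL4-driven reporter units, RNA was reverse-transcribed, amplified, fluorescently labeled and sized by capillary electrophoresis; gain-of-signal fit against DMSO.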
# [18] = biological target: Oxysterols receptor LXR-alpha (Homo sapiens) (UniProt Q13133); experiment: ATG_LXRa_TRANS: Attagene TRANS-FACTORIAL HepG2 Assay for human Liver X Receptor alpha (LXRa) (AID 2282980); conditions: HepG2 Attagene TRANS reporter, LXRa transactivation
# Method in brief: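 In this multiplexed TRANS system, compounds act on HepG2 cells carrying GAL4-UAS reporter units and a receptor-GAL4 fusion for 24 h. Induced reporter RNA is amplified, fluorescently labelled and sized by capillary electrophoresis, with DMSO as baseline.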
# Sequence of X-box-binding protein 1 (Homo sapiens) (P17861 whole entry, looked up): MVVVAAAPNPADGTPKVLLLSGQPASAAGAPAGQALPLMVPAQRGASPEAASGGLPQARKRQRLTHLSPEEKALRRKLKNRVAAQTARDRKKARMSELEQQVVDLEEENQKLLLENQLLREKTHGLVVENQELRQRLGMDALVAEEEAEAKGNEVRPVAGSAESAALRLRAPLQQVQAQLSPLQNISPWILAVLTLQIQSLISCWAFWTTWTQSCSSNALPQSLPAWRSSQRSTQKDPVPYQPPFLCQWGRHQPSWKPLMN
# Sequence of Transcriptional activator Myb (Homo sapiens) (P10242 whole entry, looked up): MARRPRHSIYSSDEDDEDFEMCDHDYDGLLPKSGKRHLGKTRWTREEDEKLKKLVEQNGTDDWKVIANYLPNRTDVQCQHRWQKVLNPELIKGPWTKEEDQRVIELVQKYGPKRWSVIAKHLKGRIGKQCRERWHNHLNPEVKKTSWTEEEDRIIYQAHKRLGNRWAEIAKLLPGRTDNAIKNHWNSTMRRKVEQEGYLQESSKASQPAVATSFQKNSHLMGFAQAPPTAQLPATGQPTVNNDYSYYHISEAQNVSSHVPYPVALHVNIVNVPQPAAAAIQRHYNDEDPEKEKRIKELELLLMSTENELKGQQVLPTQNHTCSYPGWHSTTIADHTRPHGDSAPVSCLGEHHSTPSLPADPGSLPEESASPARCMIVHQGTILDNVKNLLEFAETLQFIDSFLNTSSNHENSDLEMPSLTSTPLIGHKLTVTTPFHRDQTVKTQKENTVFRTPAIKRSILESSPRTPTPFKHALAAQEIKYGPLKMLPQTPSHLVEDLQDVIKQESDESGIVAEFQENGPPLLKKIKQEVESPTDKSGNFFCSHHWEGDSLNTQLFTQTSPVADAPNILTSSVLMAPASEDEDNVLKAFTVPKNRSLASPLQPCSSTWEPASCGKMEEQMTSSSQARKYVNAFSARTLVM
# Sequence of Oxysterols receptor LXR-beta (Homo sapiens) (P55055 whole entry, looked up, the tested form may be a part): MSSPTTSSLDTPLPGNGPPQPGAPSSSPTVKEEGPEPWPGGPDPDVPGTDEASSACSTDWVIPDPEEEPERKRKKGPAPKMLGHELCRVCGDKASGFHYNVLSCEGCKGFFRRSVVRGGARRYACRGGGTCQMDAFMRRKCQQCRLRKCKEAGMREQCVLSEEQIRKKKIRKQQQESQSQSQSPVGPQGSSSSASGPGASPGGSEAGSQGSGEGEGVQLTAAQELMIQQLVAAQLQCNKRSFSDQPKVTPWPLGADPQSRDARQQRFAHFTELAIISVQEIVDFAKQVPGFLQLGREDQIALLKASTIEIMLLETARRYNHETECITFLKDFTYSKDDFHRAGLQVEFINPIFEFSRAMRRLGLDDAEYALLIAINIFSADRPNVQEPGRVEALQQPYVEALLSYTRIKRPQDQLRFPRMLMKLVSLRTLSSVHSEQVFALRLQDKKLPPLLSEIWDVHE
# Sequence of Nuclear receptor subfamily 4 group A member 2 (Homo sapiens) (P43354 whole entry, looked up, the tested form may be a part): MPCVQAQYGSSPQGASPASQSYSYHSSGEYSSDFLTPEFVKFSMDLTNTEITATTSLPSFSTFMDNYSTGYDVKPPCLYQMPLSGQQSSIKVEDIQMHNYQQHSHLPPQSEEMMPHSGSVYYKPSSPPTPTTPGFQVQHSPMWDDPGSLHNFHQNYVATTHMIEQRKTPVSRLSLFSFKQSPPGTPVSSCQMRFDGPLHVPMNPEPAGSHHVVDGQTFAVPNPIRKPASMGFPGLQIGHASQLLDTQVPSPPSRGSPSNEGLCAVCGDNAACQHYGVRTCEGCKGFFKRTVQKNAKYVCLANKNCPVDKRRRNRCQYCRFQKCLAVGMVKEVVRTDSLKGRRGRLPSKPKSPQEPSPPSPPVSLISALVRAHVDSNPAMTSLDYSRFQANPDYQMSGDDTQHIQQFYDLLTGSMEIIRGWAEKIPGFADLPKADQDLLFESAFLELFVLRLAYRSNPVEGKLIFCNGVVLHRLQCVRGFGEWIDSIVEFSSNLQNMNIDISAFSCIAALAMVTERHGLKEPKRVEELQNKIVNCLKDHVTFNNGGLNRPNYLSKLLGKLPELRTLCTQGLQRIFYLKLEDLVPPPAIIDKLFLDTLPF
# Sequence of Estrogen-related receptor gamma (Homo sapiens) (P62508 whole entry, looked up, the tested form may be a part): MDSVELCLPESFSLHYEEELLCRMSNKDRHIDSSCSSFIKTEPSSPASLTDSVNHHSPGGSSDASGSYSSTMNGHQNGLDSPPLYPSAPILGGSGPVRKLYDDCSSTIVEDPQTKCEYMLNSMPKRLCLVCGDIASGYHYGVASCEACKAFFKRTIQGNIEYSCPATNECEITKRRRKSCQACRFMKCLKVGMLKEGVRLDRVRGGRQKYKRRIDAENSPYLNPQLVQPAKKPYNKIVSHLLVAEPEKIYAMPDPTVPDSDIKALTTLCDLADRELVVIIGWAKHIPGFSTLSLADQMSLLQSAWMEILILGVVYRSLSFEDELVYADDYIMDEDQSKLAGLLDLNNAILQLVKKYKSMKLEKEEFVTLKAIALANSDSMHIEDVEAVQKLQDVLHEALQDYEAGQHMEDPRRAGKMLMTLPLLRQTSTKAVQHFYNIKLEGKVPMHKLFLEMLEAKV
# Sequence of Oxysterols receptor LXR-alpha (Homo sapiens) (Q13133 whole entry, looked up, the tested form may be a part): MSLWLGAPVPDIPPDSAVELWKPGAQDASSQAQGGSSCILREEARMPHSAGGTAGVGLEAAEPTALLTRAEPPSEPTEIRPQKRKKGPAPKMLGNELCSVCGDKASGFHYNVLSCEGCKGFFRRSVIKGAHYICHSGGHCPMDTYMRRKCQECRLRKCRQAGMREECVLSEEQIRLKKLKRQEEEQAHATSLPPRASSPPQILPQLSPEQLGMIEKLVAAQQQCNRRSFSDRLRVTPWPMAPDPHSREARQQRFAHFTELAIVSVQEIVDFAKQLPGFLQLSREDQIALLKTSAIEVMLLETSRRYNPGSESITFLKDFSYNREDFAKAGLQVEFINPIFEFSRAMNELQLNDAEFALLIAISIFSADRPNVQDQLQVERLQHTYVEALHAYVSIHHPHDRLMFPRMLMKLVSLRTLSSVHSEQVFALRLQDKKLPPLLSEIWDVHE
# Sequence of Glucocorticoid receptor (Homo sapiens) (P04150 whole entry, looked up, the tested form may be a part): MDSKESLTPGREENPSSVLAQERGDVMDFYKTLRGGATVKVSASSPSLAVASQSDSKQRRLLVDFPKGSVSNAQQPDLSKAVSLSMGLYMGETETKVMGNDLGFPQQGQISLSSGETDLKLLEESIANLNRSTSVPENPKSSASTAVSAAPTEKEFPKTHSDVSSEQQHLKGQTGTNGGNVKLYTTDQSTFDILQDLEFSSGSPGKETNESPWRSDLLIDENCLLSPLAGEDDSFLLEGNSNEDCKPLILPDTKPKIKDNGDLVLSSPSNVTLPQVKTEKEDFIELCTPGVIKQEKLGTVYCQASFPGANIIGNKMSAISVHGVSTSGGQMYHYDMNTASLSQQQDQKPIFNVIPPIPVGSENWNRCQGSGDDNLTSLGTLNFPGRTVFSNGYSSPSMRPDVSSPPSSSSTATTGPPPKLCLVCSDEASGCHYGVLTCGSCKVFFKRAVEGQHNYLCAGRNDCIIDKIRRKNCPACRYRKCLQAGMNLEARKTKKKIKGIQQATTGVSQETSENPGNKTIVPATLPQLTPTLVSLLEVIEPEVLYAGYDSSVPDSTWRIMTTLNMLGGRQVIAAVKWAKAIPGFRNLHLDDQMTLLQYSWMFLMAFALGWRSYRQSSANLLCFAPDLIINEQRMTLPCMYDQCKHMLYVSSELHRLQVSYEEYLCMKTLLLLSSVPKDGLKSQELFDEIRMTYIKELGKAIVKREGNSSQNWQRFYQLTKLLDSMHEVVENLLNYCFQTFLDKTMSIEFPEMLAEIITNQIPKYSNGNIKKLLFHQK
# Sequence of Hepatocyte nuclear factor 4-alpha (Homo sapiens) (P41235 whole entry, looked up, the tested form may be a part): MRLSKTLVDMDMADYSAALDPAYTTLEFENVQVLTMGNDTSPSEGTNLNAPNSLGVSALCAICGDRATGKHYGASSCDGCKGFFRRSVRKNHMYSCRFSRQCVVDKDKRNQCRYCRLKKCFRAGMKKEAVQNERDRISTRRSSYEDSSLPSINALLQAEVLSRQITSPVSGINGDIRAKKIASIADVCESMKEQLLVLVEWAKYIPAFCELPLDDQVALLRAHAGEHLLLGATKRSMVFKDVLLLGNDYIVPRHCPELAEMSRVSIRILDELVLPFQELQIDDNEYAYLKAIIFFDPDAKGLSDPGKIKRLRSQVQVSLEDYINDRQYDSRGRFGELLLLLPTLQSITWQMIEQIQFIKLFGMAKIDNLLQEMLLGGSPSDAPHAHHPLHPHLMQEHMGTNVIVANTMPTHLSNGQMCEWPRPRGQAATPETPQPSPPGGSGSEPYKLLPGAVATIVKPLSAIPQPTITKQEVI
# Sequence of Bile acid receptor (Homo sapiens) (Q96RI1 whole entry, looked up, the tested form may be a part): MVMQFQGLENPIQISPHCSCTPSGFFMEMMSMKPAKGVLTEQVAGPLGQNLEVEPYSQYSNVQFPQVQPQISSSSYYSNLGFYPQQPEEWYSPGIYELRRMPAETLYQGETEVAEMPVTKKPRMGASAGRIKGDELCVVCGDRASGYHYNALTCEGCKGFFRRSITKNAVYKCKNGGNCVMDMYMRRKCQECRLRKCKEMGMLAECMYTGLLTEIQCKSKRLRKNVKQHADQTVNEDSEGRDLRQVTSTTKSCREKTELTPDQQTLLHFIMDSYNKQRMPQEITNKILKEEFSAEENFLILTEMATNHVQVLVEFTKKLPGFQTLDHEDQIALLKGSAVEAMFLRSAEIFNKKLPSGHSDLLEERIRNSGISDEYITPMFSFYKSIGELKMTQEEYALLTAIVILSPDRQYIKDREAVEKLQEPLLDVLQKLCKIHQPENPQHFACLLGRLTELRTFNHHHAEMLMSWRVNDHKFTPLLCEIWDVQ
smiles,measurement,setting,value
CCCC(C)C(=O)OCC (stereo not given),outcome,[1],inactive
same,outcome,[2],inactive
same,outcome,[3],inactive
same,outcome,[4],inactive
same,outcome,[5],inactive
same,outcome,[6],inactive
same,outcome,[7],inactive
same,outcome,[8],inactive
same,outcome,[9],inactive
same,outcome,[10],inactive
CC(CCC(=O)O)(c1ccc(O)cc1)c1ccc(O)cc1,outcome,[1],inactive
same,outcome,[2],inactive
same,outcome,[3],inactive
same,outcome,[4],inactive
same,AC50,[5],16.4 µM (active)
same,outcome,[6],inactive
same,outcome,[7],inactive
same,outcome,[8],inactive
same,outcome,[11],inactive
same,outcome,[12],inactive
same,outcome,[13],inactive
same,outcome,[14],inactive
same,outcome,[15],inactive
same,outcome,[10],inactive
CCCCNC(=S)NCCCC,outcome,[1],inactive
same,outcome,[2],inactive
same,outcome,[3],inactive
same,outcome,[4],inactive
same,outcome,[5],inactive
same,outcome,[6],inactive
same,outcome,[7],inactive
same,outcome,[8],inactive
same,outcome,[9],inactive
same,outcome,[16],inactive
same,outcome,[12],inactive
same,outcome,[13],inactive
same,outcome,[14],inactive
N#Cc1ccc(C(c2ccc(C#N)cc2)n2cncn2)cc1,outcome,[1],inactive
same,outcome,[2],inactive
same,outcome,[3],inactive
same,outcome,[4],inactive
same,outcome,[5],inactive
same,outcome,[6],inactive
same,outcome,[17],inactive
same,outcome,[9],inactive
same,outcome,[10],inactive
CCC1(C)C(=O)N(Cl)C(=O)N1Cl (stereo not given),AC50,[1],52.2 µM (active)
same,outcome,[2],inactive
same,outcome,[3],inactive
same,AC50,[4],32.4 µM (active)
same,outcome,[5],inactive
same,AC50,[6],47.1 µM (active)
same,outcome,[17],inactive
same,outcome,[7],inactive
same,outcome,[8],inactive
same,outcome,[9],inactive
same,outcome,[12],inactive
same,outcome,[14],inactive
same,outcome,[15],inactive
same,outcome,[10],inactive
COC(C=C(C)CCC=C(C)C)OC,outcome,[1],inactive
same,outcome,[2],inactive
same,outcome,[3],inactive
same,AC50,[4],76.7 µM (active)
same,outcome,[5],inactive
same,outcome,[6],inactive
same,outcome,[17],inactive
same,outcome,[7],inactive
same,outcome,[9],inactive
same,outcome,[16],inactive
same,outcome,[15],inactive
same,outcome,[10],inactive
Cc1cc(C)c(C=O)c(C)c1,outcome,[1],inactive
same,outcome,[2],inactive
same,outcome,[3],inactive
same,AC50,[4],3.24 µM (active)
same,outcome,[5],inactive
same,outcome,[6],inactive
same,outcome,[17],inactive
same,outcome,[7],inactive
same,outcome,[11],inactive
same,outcome,[12],inactive
same,outcome,[10],inactive
Oc1ccc(-c2ccccc2)c(Cl)c1,outcome,[1],inactive
same,outcome,[2],inactive
same,outcome,[3],inactive
same,AC50,[4],33.4 µM (active)
same,AC50,[5],9.14 µM (active)
same,AC50,[6],33.4 µM (active)
same,outcome,[17],inactive
same,outcome,[9],inactive
same,outcome,[18],inactive
same,outcome,[11],inactive
same,outcome,[14],inactive
same,outcome,[10],inactive
c1ccc(-c2nc3ccccc3[nH]2)cc1,outcome,[1],inactive
same,outcome,[2],inactive
same,outcome,[3],inactive
same,outcome,[4],inactive
same,outcome,[5],inactive
same,outcome,[6],inactive
same,outcome,[7],inactive
same,outcome,[9],inactive
same,outcome,[16],inactive
same,outcome,[18],inactive
same,outcome,[11],inactive
same,outcome,[12],inactive
same,outcome,[13],inactive
same,outcome,[14],inactive
same,outcome,[15],inactive
same,outcome,[10],inactive
CC(=O)C(C)C,outcome,[1],inactive
same,outcome,[2],inactive
same,outcome,[3],inactive
same,outcome,[4],inactive
same,outcome,[5],inactive
same,outcome,[6],inactive
same,outcome,[7],inactive
same,outcome,[9],inactive
same,outcome,[18],inactive
same,outcome,[11],inactive
same,outcome,[12],inactive
same,outcome,[14],inactive
same,outcome,[10],inactive
CC1CCC(C(C)(C)S)C(=O)C1 (stereo not given),outcome,[1],inactive
same,outcome,[2],inactive
same,outcome,[3],inactive
same,outcome,[4],inactive
same,outcome,[5],inactive
same,outcome,[6],inactive
same,outcome,[17],inactive
same,outcome,[7],inactive
same,outcome,[16],inactive
same,outcome,[18],inactive
same,outcome,[11],inactive
same,outcome,[12],inactive
same,outcome,[13],inactive
same,outcome,[14],inactive
same,outcome,[15],inactive
same,outcome,[10],inactive
